# ChEMBL document CHEMBL3988442, “University of Dundee, Small-Polar-MMV Screening Library” (2021)
# Molecular target: Sialic acid-binding Ig-like lectin 9 (Homo sapiens) (UniProt Q9Y336)
# Assay: Hs-Siglec9 ALPHAscreen SOP 20170721
# Set-up: scale not given: direction of the effect not stated beside the values
# Conditions: 10 µM
# Chain of Sialic acid-binding Ig-like lectin 9 (Homo sapiens) (Q9Y336 whole entry): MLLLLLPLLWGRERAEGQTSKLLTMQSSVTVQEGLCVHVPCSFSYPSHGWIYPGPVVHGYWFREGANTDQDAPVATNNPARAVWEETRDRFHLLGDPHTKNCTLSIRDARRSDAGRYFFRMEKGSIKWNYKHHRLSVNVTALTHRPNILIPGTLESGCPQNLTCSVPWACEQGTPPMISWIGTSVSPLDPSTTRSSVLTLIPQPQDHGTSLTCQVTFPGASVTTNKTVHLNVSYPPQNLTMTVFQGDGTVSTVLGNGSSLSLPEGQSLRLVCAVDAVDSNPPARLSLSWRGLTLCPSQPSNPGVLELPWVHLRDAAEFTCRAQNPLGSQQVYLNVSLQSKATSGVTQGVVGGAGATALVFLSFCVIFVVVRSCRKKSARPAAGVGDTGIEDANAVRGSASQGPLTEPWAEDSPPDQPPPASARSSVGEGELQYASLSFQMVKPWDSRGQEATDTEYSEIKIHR
row,SMILES,Percent Effect
1,CN(C)C(=O)COC[C@]12COC[C@H]1CN(CC1CCC1)C2,19.2%
2,COCCN1CC[C@H](O)[C@@H]1Cc1ccccc1,0.93%
3,Cc1cc(O)nc(C2CCCN(Cc3ccncc3)C2)n1 (stereo not given),-7.91%
4,CN(C)C(=O)c1ccc2c(c1)N(C)C(CC(=O)NCc1ccno1)CO2 (stereo not given),0.254%
5,COc1c(CNCc2ccc(C(=O)NC3CC3)cc2)c(C)nn1C,6.83%
6,CN(C)CC1CN(C(=O)NCc2ccccc2)Cc2nccn2C1 (stereo not given),4.01%
7,CC(=O)NCC(=O)N1CCC2(CC1)CN(c1cccnc1)C(=O)CO2,-10.1%
8,O=C(NCCN1CCOCC1)c1cc(-c2ccc3c(c2)CCO3)n[nH]1,-3.18%
9,CC(C)c1cc(NC(=O)CN2CCCC2Cn2cccn2)on1 (stereo not given),-1.04%
10,CCC(=O)Nc1nnc(CCCOc2ccccc2)s1,2.25%
11,Cc1cc(C)n(C2CCCN(C(=O)C3=NN(C)C(=O)CC3)C2)n1 (stereo not given),-2.77%
12,CC1CCc2nc(O)c(C(=O)NCc3cccc(F)c3)cc2C1 (stereo not given),0.168%
13,Cc1nc2c(c(NC3CC3)n1)CCN(C(=O)C(C)(C)O)CC2,-8.96%
14,CCCN1CCC(N(Cc2ncc(C)o2)C(C)=O)C1 (stereo not given),26.2%
15,O=C1NCCN1C1CCCN(Cc2coc(-c3ccc(F)cc3)n2)C1 (stereo not given),25.4%
16,Cc1noc(C)c1CN(C)CC1CCCN1c1cccnn1 (stereo not given),-2.33%
17,Cc1noc(C)c1CN1C(=O)[C@H]2CC[C@@H]1CN(Cc1cccnc1N)C2,-8.6%
18,Cc1cc(C)n(CC2CCCCN2Cc2cscn2)n1 (stereo not given),14.9%
19,Cc1cc(CNC(=O)C2CCCCN2C(=O)OC(C)(C)C)no1 (stereo not given),0.833%
20,O=C(c1csc(-c2cccs2)n1)N1CCCC1Cn1cccn1 (stereo not given),3.2%

row,SMILES,Percent Effect
1,O=C(CSCC1CC1)N1CCCC(c2nccn2Cc2ccncc2)C1 (stereo not given),10.9%
2,CCN1CC(C(=O)N2CCC(Oc3ccccc3Cl)CC2)CC1=O (stereo not given),-1.45%
3,CNC(=O)CCNC(=O)c1cccc(Cn2nc(C)cc2C)c1,2.11%
4,CN(CC(=O)N1CCCC1Cn1cccn1)C1CC1 (stereo not given),13.2%
5,O=C(Cn1nc(-c2ccc(F)cc2)oc1=O)Nc1ccccc1,-9.34%
6,Cc1cnccc1N1CCCN(C(=O)CCCc2cn[nH]c2)CC1,18.3%
7,Cc1ncccc1CNCC1CCN(CC(O)c2ccccc2)CC1 (stereo not given),1.69%
8,CCc1nc(CN(C)C2CCN(Cc3cnc(C)cn3)C2)no1 (stereo not given),-16.7%
9,CSc1ccc(NC(=O)Nc2ccc3c(c2)N(S(C)(=O)=O)CC3)cc1,3.62%
10,O=C(Cn1ccc2c(Cl)cccc21)N[C@@H](C(=O)O)c1ccccc1,0.703%
11,Cc1ccc(C2CSCCN2C(=O)c2ccsc2)o1 (stereo not given),3.24%
12,COc1ccc(NC(=O)CNc2ccc(Br)cc2F)cc1,2.32%
13,CNS(=O)(=O)c1cccc(CNc2cc(C(F)(F)F)ccn2)c1,-1.96%
14,CN(C)c1ccc(CCNC(=O)C2CCC(=O)N(C3CCCC3)C2)cc1 (stereo not given),1.11%
15,CC(C)c1nn(C)c(N2CCOCC2)c1CN[C@H](C)CO,-5.12%
16,Cc1nccn1CC1CCCN1S(=O)(=O)Cc1ccon1 (stereo not given),-6.85%
17,COc1cccc(OCCNC(=O)CN2CCN(C)CC2C)c1 (stereo not given),15%
18,Cc1cc(C)cc(N(C)S(=O)(=O)c2cc(C(=O)O)cs2)c1,15.8%
19,CCOc1cccc(C(C)NCc2ccc(OC)c(OC)c2OC)c1 (stereo not given),15.5%
20,CC(NC(=O)CNCCn1cccn1)c1ccc2c(c1)CCCC2 (stereo not given),15.8%
